# Source: PubChem
# TRPML1 agonist = agonists of human TRPML1 channel; Q9GZU1; AID 624414; activation, % (concentration not given with the values); actives 0.12% (n = 410,000); TRPML1-expressing cells, Ca2+ dye fluorescence, FDSS; in the data active = activation above about 50%; inconclusive = mostly about 30% to 49%
#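 Kinetic FDSS Ca2+ read in Tet-induced TRPML1-DL cells (ABD Ca8 dye plus quencher, 45-90 min RT loading): baseline, then compound, then 110 s agonist window; EC80 agonist 54-4 at 4uM final added afterwards for a 110 s antagonist window.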
# GLP1R inv ag = GLP-1 receptor (human) inverse agonism | P43220 | HEK293 GLP-1R CRE-luciferase, luminescence, 24 h; GLP-1R form is constitutively active | Potency, µM (doses to about 38.3 µM), actives largely listed as inhibitors | actives 1.6% (n = 410,000) | AID 624417; note: nearly all actives have a fitted effect of over 55% in size
# Target sequence (P43220 whole entry, looked up): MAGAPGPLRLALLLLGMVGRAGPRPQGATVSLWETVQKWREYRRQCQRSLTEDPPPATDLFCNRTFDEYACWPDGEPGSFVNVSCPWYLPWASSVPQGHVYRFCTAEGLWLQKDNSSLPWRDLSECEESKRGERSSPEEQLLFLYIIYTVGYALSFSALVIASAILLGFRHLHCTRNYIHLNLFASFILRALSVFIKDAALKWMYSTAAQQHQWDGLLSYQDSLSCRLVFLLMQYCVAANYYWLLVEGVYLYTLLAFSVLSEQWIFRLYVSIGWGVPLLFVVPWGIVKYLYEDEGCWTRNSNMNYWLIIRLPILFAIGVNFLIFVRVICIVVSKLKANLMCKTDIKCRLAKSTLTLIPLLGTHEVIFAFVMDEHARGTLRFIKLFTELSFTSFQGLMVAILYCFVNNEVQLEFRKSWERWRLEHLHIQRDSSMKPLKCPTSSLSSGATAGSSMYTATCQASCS
#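 Readout was luciferase luminescence, measured 12 min after detection reagent at room temperature. Beforehand, GLP-1R reporter HEK293 cells had sat 12 h, then received compounds for 24 hr at 37 deg C.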
# HEK293 tox = cytotoxic in the GLP-1 receptor inverse agonist counter-screen; Potency, µM (top dose mostly 38.3 µM), actives largely listed as inhibitors; actives 0.13% (n = 410,000); HEK293 cAMP-luciferase reporter cells, luminescence, 24 h;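 note: loss of luciferase light is scored as toxicity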
#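 1536-well qHTS counterscreen of the MLSMR; 200 cells/uL, 12 h pre-incubation, 23 nL cpd, 24 h at 37 deg C 5% CO2, luciferase detection reagent, 12 min RT, luminescence. Inhibition = undesired.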
# TRPML1 inh = human mucolipin-1 channel inhibition; actives 0.02% (n = 390,000); Q9GZU1; TRPML1-inducible cells, Ca2+ dye fluorescence, FDSS; hits give low values; inhibition of EC80 agonist-evoked calcium signal; activity change, negative = inhibition, % (concentration not given with the values); in the data active = activity change below about -50%; inconclusive = between about -30% and that limit;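 note: stimulus is agonist 54-4 at its EC80 concentration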
#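 Tet-induced TRPML1-DL cells loaded with Ca8 no-wash calcium dye were read kinetically on FDSS. Compound addition was followed by EC80 agonist 54-4 (4 uM final); inhibition was read over 110 s.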
# GLP-1R agonist = activates the human GLP-1 receptor; P43220; HEK293 GLP-1R CRE-luciferase, luminescence, 4-6 h; cells express a hypersensitive GLP-1R form; Potency, µM (series often up to 45.6 µM), usual class: activators; actives 0.007% (n = 380,000)
# Hits are given with their value; 0 = inactive; ? = inconclusive; - = not tested or not shown; ! = not confirmed by another sample. Compounds with a hit are over-represented: about 1.8% of the library has one in this group of screens. Unless noted, calls come from the whole dose curve; as a rule, active = well fitted curve in the direction sought with a large enough effect; inconclusive = small, poorly fitted or top-dose-only effect, or another doubt; inactive = no such curve, though single readings can be large; an effect the other way counts as inactive or inconclusive.
SMILES,TRPML1 agonist,GLP1R inv ag,HEK293 tox,TRPML1 inh,GLP-1R agonist
CCCC[n+]1c(/C=C/c2ccc(N(C)C)cc2)sc2ccccc21,0,-,-,-,-
CC(=O)O[C@H](C)OC(=O)[C@@H](C)c1ccc(-c2ccccc2)c(F)c1,-,-,-,-,0
CC[C@H](C)[C@@H]1NC(=O)[C@@H](CC(C)C)NC(=O)[C@H](C(C)C)NC(=O)[C@H]2CSSC[C@H](NC1=O)C(=O)N2,0,4µM,?,-,0
COc1ccc(Nc2c3c(nc4ccc(NC(=O)/C=C/c5cc(OC)c(OC)c(OC)c5)cc24)CCCC3)cc1OC,0,?,?,0,-
Cc1cccc(C(=O)Nc2cc(-c3ccccc3F)nn2-c2ccccc2)c1,0,10µM,0,0,-
CCOc1ccccc1CN1CCN(Cc2cc3ccccc3[nH]2)CC1CCO (configuration not stated),?,10µM,0,0,0
S=C1NC2(CCCCC2)NN1c1ccccc1,0,?,0,0,0
CCC(O)(CC)C(=O)N(Nc1ccc(C)cc1)c1ccc(C)cc1,0,8.9µM,0,0,0
CCCCOc1ccc(C(=O)Nc2cccc(-c3nc4cccnc4s3)c2)cc1,0,0,0,0,-
O=C(Nc1ccnn1C1CCN(CCCC2CCCC2)CC1)c1ccccc1Cl,0,10µM,0,0,0
COc1ccc(/C=C/C(=O)c2c(O)c(OC)c3occc3c2OC)cc1OC,0,-,-,-,-
O=c1[nH][nH]c2c1[C@H](c1ccc(F)cc1)O[C@H](C1CCCCC1)C2,0,2.82µM,0,-,0
COc1ccc(N(CC(=O)Nc2cc(Cl)ccc2OC)S(=O)(=O)c2c(C)noc2C)cc1,0,4.47µM,0,0,0
CC(=O)O[C@@H]1C(=O)O[C@H]2[C@@H]1OC(=O)[C@@H]2OC(C)=O,-,-,-,-,0
Cc1ccc(Cn2nc(C)cc2C(=O)Nc2ccccc2Cl)cc1,0,0,0,0,0
Cc1ccc(NC(=O)Cn2c(=O)n(-c3ccc(Cl)c(Cl)c3)c(=O)c3c(C)c(C)sc32)c(C)c1,0,0,0,0,-
OC[C@@H](O)[C@H](O)C(/C=N/Nc1ccccc1)=N\Nc1ccccc1,0,2.51µM,?,0,0
CCOC(=O)c1c(NC(=S)N2CCN(C)CC2)sc(C)c1-c1ccccc1,0,1.78µM,?,0,0
O=C(Cn1ncc2c3ccccc3n(Cc3ccc(F)cc3)c2c1=O)N1CCN(c2ncccn2)CC1,0,12.6µM,0,0,0
O=C(CCCCCNC(=O)N1CCn2c1nc1ccccc12)NCc1ccc(Cl)cc1,0,?,0,0,0
CCOC(=O)C1(CCc2ccccc2)CCN(Cc2nccn2CC)CC1,0,?,8.91µM,0,0
C=C[C@@H]1c2ccccc2N(S(=O)(=O)c2ccc(C)cc2)[C@H](c2ccccc2)C1(C#N)C#N,63!,3.5µM,0,0,0
CC(C)(C)n1ncc2c(=O)n(Cc3ccc(F)c(C(F)(F)F)c3)cnc21,0,-,-,0,-
COc1ccc(OCC(O)Cn2cnc(-c3ccc(Br)cc3)c2)cc1 (configuration not stated),0,?,0,0,0
Cc1onc(-c2c(Cl)cccc2Cl)c1C(=O)N1CCN(c2ccc(F)cc2)CC1,0,13µM,0,0,0
Cc1cc(Br)ccc1NC(=O)CN(C)C(=O)C1CCN(c2ncnc3sc(C)c(C)c23)CC1,0,3.16µM,0,0,0
CCOC(=O)Cc1csc(NC(=O)CSc2nnnn2-c2ccc(C)cc2C)n1,0,6.3µM,0,0,0
COc1ccccc1CN1CCN(C(=O)c2cccc3ccccc23)CC1,0,11µM,0,0,0
CC(C)CC1NC(=O)C(CCCN)NC(=O)C(C(C)C)NC(=O)C2CCCN2C(=O)C(Cc2ccccc2)NC(=O)C(CC(C)C)NC(=O)C(CCCN)NC(=O)C(C(C)C)NC(=O)C2CCCN2C(=O)C(Cc2ccccc2)NC1=O (configuration not stated),-,-,-,-,0
